# This is part of a sample that, as a whole, favours compounds with a hit. Of some 83,000 tested, about 20% had one in any assay.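 Step 1: grow cells in 96-well plates. Step 2: add test compound at a single concentration. Step 3: incubate 48 h. Step 4: record percent growth.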 Unmarked numbers belong to inactive results. Activity calls are given as the source filed them. The calls were made as follows: active = growth percent below 10; inactive = the rest.
# What was measured:
# Assay in all cases: NCI-60 one-dose screen, 48 h (100 = growth as untreated, 0 = no growth, -100 = all killed)
# Settings in all cases: 10 µM unless noted
# NCI-H23 lung = tested on: NCI-H23 lung
# NCI-H226 lung = tested on: NCI-H226 lung
# NCI-H322M lung = tested on: NCI-H322M lung
# HOP-62 NSCLC = tested on: HOP-62 NSCLC
# NCI-H460 lung = tested on: NCI-H460 lung
# HOP-92 NSCLC = tested on: HOP-92 NSCLC
# NCI-H522 lung = tested on: NCI-H522 lung
# A549/ATCC NSCLC = tested on: A549/ATCC NSCLC
# 786-0 renal = tested on: 786-0 renal
# COLO 205 colon = tested on: COLO 205 colon
# DU-145 prostate = tested on: DU-145 prostate
# K-562 leukemia = tested on: K-562 leukemia
# MALME-3M melanoma = tested on: MALME-3M melanoma
# MDA-MB-231 breast = tested on: MDA-MB-231 breast
# RXF 393 renal = tested on: RXF 393 renal
# SF-268 CNS = tested on: SF-268 CNS
# SF-295 CNS = tested on: SF-295 CNS
# SF-539 CNS = tested on: SF-539 CNS
# UACC-257 melanoma = tested on: UACC-257 melanoma
# M14 melanoma = tested on: M14 melanoma
Structure (SMILES),growth (NCI-H23 lung),growth (NCI-H226 lung),growth (NCI-H322M lung),growth (HOP-62 NSCLC),growth (NCI-H460 lung),growth (HOP-92 NSCLC),growth (NCI-H522 lung),growth (A549/ATCC NSCLC),growth (786-0 renal),growth (COLO 205 colon),growth (DU-145 prostate),growth (K-562 leukemia),growth (MALME-3M melanoma),growth (MDA-MB-231 breast),growth (RXF 393 renal),growth (SF-268 CNS),growth (SF-295 CNS),growth (SF-539 CNS),growth (UACC-257 melanoma),growth (M14 melanoma)
CC1=NN(c2nc(SCC(=O)Nc3nc4ccc(C)cc4s3)nc(-c3ccccc3)c2C#N)C(=O)C1,105%,89.4%,96.7%,86.4%,100%,85%,91.1%,107%,100%,118%,113%,94.7%,101%,106%,94.9%,97.2%,103%,90.3%,113%,109%
COc1ccccc1Nc1nc2c(s1)C1=CC[C@H]3[C@@H]4CC[C@H]([C@H](C)CCCC(C)C)[C@@]4(C)CC[C@@H]3[C@@]1(C)CC2,93.3%,103%,101%,95.9%,108%,90.8%,106%,103%,114%,106%,103%,102%,101%,103%,117%,102%,108%,104%,110%,101%
COc1cc(OC)c2sc(-c3ccc(-n4cncc4-c4ccc(OC)c(OC)c4)cc3)nc2c1,66.1%,66.7%,92.3%,83.2%,23.3%,39.4%,50.5%,45.6%,74.5%,48.3%,-4.76% (active),65.5%,73.1%,68%,12.1%,60.5%,48.8%,66.5%,71.5%,67.6%
CC(C)=NNc1ccccn1,68%,40.9%,19.4%,32.8%,30%,40.4%,25.5%,35.1%,61.7%,3.92% (active),48.4%,59.2%,48.5%,36.4%,69.8%,43.7%,67.6%,43.5%,11.9%,35.8%
Cn1c(=O)c2[nH]c(N/N=C/c3ccccc3Br)nc2n(C)c1=O,107%,110%,95.5%,112%,110%,104%,89.7%,101%,96.9%,137%,104%,87.9%,107%,97.8%,121%,104%,92.2%,113%,117%,99.9%
CC1(C)CCC(S(=O)(=O)c2ccc3c(c2)/C(=N\O)c2cc(S(=O)(=O)N4CCC(O)(c5cccc(C(F)(F)F)c5)CC4)ccc2-3)CC1,-48.7% (active),-55.9% (active),-38.5% (active),-92.1% (active),-84.5% (active),-36% (active),-81.4% (active),-83.9% (active),-87.3% (active),-90% (active),-83.8% (active),-70.2% (active),-79% (active),-68.7% (active),-85.4% (active),-71.2% (active),-64.8% (active),-82.1% (active),-69.9% (active),-74.8% (active)
CCN1C(=O)N(CC)C2C1NN=c1s/c(=C\c3ccc(Cl)cc3Cl)c(=O)n12 (stereo not given),28.4%,48.8%,42.4%,33.5%,5.72% (active),50.8%,-8.78% (active),14.6%,20.6%,-7.91% (active),6% (active),-83.7% (active),50.4%,12.4%,61.1%,42.3%,12.8%,-12.6% (active),68.6%,13.8%
CNc1nc(S(=O)c2ccc(C#N)cc2)nc2ccccc12 (stereo not given),78.4%,81.1%,99.6%,98.5%,85.2%,75%,50.3%,90.1%,97.5%,91.6%,40.6%,24.9%,54.8%,54.8%,62.9%,87.8%,99.5%,92%,85.3%,71.5%
Cc1nc2ncnc(Cl)c2[nH]1,95.3%,101%,98.2%,112%,104%,77.7%,91.3%,93.1%,105%,113%,106%,97.3%,106%,103%,112%,103%,107%,103%,91.1%,88.8%
CC(C)(C)n1cc(-c2ccnc(NCCNS(=O)(=O)c3cccc(F)c3)c2)c(-c2ccccc2)n1,79.1%,90.1%,97.8%,101%,90.7%,3.59% (active),79.8%,79.9%,81.2%,78.3%,96.1%,44.2%,107%,87%,96.8%,97.7%,76.8%,88.1%,98.9%,94.8%
CCN1CC(=O)N(/N=C2\C(=O)Nc3ccccc32)C1=S,91.4%,69.6%,88.6%,87%,88.3%,87.8%,85.4%,98.9%,103%,101%,112%,106%,91%,88.5%,76.5%,103%,96.6%,94.1%,103%,86%
CCN1CCN(Cc2cn(CC(=O)Nc3ccc4c(ccn4Cc4ccccc4)c3)nn2)CC1,104%,91.8%,98.8%,96%,114%,87.6%,99.9%,102%,97.8%,99.4%,105%,94.8%,99.5%,91.5%,111%,95.9%,105%,102%,103%,98.7%
CCCCC[C@@H]1Cc2cc(O)c(C(=O)O)c3c2[C@H](C[C@]2(OC[C@@H](CC(=O)[C@@](C)(CC)C(=O)OC)[C@@H]2C)O3)O1,112%,92.1%,105%,117%,109%,113%,117%,107%,108%,145%,120%,117%,104%,100%,119%,108%,121%,100%,87.6%,119%
COc1ccc2[nH]cc(-c3nc(-c4cn(C)c5c(Cl)nccc45)cs3)c2c1,58.3%,40.8%,75.5%,56.6%,6.1% (active),78.8%,13.9%,33.8%,16.2%,32.9%,40.7%,17.9%,72.1%,48.2%,32.5%,73%,37.9%,23.3%,-33% (active),14%
CC(=O)OCc1nc(C#N)c(N(C)C)o1,102%,97.3%,99.8%,91.4%,103%,83%,90.3%,92.5%,95%,105%,110%,99.2%,97.8%,94.9%,87.6%,99.6%,108%,92.1%,92.8%,99.8%

# Source: PubChem BioAssay (NCI)
